From PubChem BioAssay (NCI)
The panel holds about 83,000 compounds, 20% with a hit somewhere; the sample as a whole holds those more often.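 Cell lines were cultured in 96-well plates, exposed to a single compound concentration, and assessed for percent growth 48 hours later.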 A number with no mark means an inactive call. Active and inactive are the calls of the source. Rule for the calls: active = growth percent below 10; inactive = the rest.

Assays:
Experiment in all cases: NCI-60 one-dose screen, 48 h (100 = growth as untreated, 0 = no growth, -100 = all killed)
Conditions in all cases: 10 µM unless noted
DU-145 prostate = test system: DU-145 prostate
K-562 leukemia = test system: K-562 leukemia
MALME-3M melanoma = test system: MALME-3M melanoma
MDA-MB-231 breast = test system: MDA-MB-231 breast
RXF 393 renal = test system: RXF 393 renal
SF-268 CNS = test system: SF-268 CNS
SF-295 CNS = test system: SF-295 CNS
SF-539 CNS = test system: SF-539 CNS
UACC-257 melanoma = test system: UACC-257 melanoma
M14 melanoma = test system: M14 melanoma
HCT-15 colon = test system: HCT-15 colon
HT29 colon = test system: HT29 colon
SNB-75 CNS = test system: SNB-75 CNS
SNB-19 CNS = test system: SNB-19 CNS
U251 CNS = test system: U251 CNS
PC-3 prostate = test system: PC-3 prostate
SK-MEL-5 melanoma = test system: SK-MEL-5 melanoma
UACC-62 melanoma = test system: UACC-62 melanoma
LOX IMVI melanoma = test system: LOX IMVI melanoma
SK-MEL-28 melanoma = test system: SK-MEL-28 melanoma

Structure (SMILES)	growth (DU-145 prostate)	growth (K-562 leukemia)	growth (MALME-3M melanoma)	growth (MDA-MB-231 breast)	growth (RXF 393 renal)	growth (SF-268 CNS)	growth (SF-295 CNS)	growth (SF-539 CNS)	growth (UACC-257 melanoma)	growth (M14 melanoma)	growth (HCT-15 colon)	growth (HT29 colon)	growth (SNB-75 CNS)	growth (SNB-19 CNS)	growth (U251 CNS)	growth (PC-3 prostate)	growth (SK-MEL-5 melanoma)	growth (UACC-62 melanoma)	growth (LOX IMVI melanoma)	growth (SK-MEL-28 melanoma)
Clc1ccc2[nH]c3c(NCCCN4CCOCC4)ncnc3c2c1	87.3%	31.6%	93.9%	56.7%	70.5%	99.6%	64.7%	95.4%	98.2%	73.8%	84.1%	18.6%	85%	92.9%	69.6%	75.6%	67%	80.1%	64.5%	
O=C(/C=C/C12c3ccccc3C(c3ccccc31)C1C(=O)N(c3ccccc3)C(=O)C12)c1ccc(Cl)cc1 (stereo not drawn)	21.8%	18.2%	-32.7% (active)	-11.8% (active)	-71.2% (active)	43%	6.27% (active)	0.701% (active)	20.2%	30%	-0.519% (active)	8.4% (active)	72.1%	39.4%	19.8%	22.3%	-55.2% (active)	5.42% (active)	-81.1% (active)	4.17% (active)
N[C@@H]1CCC[C@H]1NCCCCN1C(=O)c2cccc3cccc(c23)C1=O	59.8%	60.4%	116%	58.2%	72.8%	52.6%	84.4%	7.65% (active)	100%	64%	81.8%	33.8%	84.4%	85.5%	59%	61.6%	93.1%	95.7%	24.4%	
Cc1cc(-c2ccccc2)cc(SC#N)[n+]1[O-]	46.6%	16%	59.3%	52.7%	49.6%	43.3%	23.2%	43.5%	59.2%	19.3%	24.7%	50.6%	78.5%	41.2%	24.1%	38.7%	32.6%	28.8%	29.7%	
CCCCCCCSc1ccc(C(=O)O)cc1	119%	105%	111%	112%	94.4%	109%	94.3%	99.7%	95.8%	113%	111%	112%	71.2%	95.4%	95.1%	99.9%	108%	98.6%	103%	
NS(=O)(=O)Oc1ccc(NC(=O)C23CC4CC(CC(C4)C2)C3)cc1Cl	99.8%	94.6%	97.6%	90.5%	111%	88.1%	101%	87.3%	90.2%	97.3%	101%	103%	84.3%	90.9%	96%	94.5%	91.1%	86.8%	82.9%	104%
COC(=O)CNC(=O)C(=O)c1c(O)c(O)c(C(C)C)c2cc(C)c(-c3c(C)cc4c(C(C)C)c(O)c(O)c(C(=O)C(=O)NCC(=O)OC)c4c3O)c(O)c12	24.9%	14.7%	46.2%	-13.6% (active)	53.8%	26.8%	1.96% (active)	18.9%	52.1%	36.7%	18.3%	6.08% (active)	57.5%	18.5%	4.8% (active)	18.7%	50.1%	48.5%	21.2%	44.7%
C#CC[C@H](N)C(=O)O	104% [20 µM]	96.8% [20 µM]	97% [20 µM]	99.1% [20 µM]	114% [20 µM]	99.8% [20 µM]	102% [20 µM]	96% [20 µM]	101% [20 µM]	100% [20 µM]	100% [20 µM]	98.7% [20 µM]	68% [20 µM]	93.1% [20 µM]	100% [20 µM]	102% [20 µM]	102% [20 µM]	95.4% [20 µM]	94.7% [20 µM]	110% [20 µM]
N[C@H]1CCC[C@@H]1NCCCCN1C(=O)c2cccc3cccc(c23)C1=O	43.4%	65.9%	104%	52.4%	63.9%	48.1%	71.9%	29.7%	104%	53.1%	83.6%	26.2%	75.7%	77%	63%	55%	91.6%	95.7%	26.1%	
CC(C)n1nc(C#Cc2cccc3cc(-c4cccc(C(F)(F)F)c4)ncc23)c2c(N)ncnc21	89.4%	2.23% (active)	93.1%	59.8%	81.7%	76%	91%	54.4%	82.7%	56.2%	64.3%	29.7%	-4.27% (active)	99.6%	63.6%	59.6%	85.1%	66.6%	58.1%	83.3%
c1ccc(-c2oc3ccccc3c2-c2ccccc2)cc1	115%	67.7%	110%	100%	99.1%	109%	104%	98.5%	111%	102%	93.6%	99%	72.5%	99.3%	95.9%	90%	84.3%	80%	95.8%	113%
CNC(=O)c1c(NC(=O)c2ccc(C(C)(C)C)cc2)sc2c1CCC(=O)C2	27.7%	5.54% (active)	-12.8% (active)	-20.5% (active)	-11.3% (active)	14%	2.19% (active)	-51.9% (active)	16.8%	3.53% (active)	-20.5% (active)	3.63% (active)	-27.8% (active)	17.7%	4.12% (active)	-0.67% (active)	-83.1% (active)	0.579% (active)	8.5% (active)	12.2%
CN(C)c1ccc2cc(-c3ccc(Cl)c(Cl)c3)c(N)nc2c1	56.2%	12.1%	29.8%	63.1%	63%	50.1%	11.9%	48.5%	21.3%	25.5%	32.1%	2.59% (active)	63.3%	63.6%	31.1%	27.6%	-58.8% (active)	57.2%	20.6%	
C=C1C(=O)O[C@H]2[C@H]1CC/C(Cn1cc(CNCCc3c[nH]c4ccc(Cl)cc34)nn1)=C\CC[C@@]1(C)O[C@@H]21	83.6%	2.7% (active)	53.9%	59.7%	16%	77.9%	95.4%	53.6%	53.4%	66.1%	88.6%	21.2%	69.6%	83.7%	60.2%	75%	86.6%	63%	62%	81.5%
CS(=O)(=O)c1ccc(-c2[nH]c3ccc(F)cc3c2/C=N/O)cc1	97.2%	89.4%	105%	89.2%	104%	93%	100%	88.8%	86.7%	96.6%	98.4%	93.7%	69.2%	103%	91.2%	79.4%	103%	91.2%	95.3%	
COc1ccc(Nc2ncc(Br)c(NCCCNC(=O)C3CCC3)n2)cc1	38.9%	23%	77.7%	-25.7% (active)	-41.2% (active)	23.4%	30.9%	2.94% (active)	74.3%	55.2%	21.7%	31%	-4.95% (active)	33.1%	19.8%	39.2%	44.2%	56.6%	4.32% (active)	54.7%
